Source: PubChem
Only some compounds are listed: those with a hit (about 4% of all), similar ones and a draw of the others.
TRHR PAM: allosterically enhances the human TRH receptor. P34981. TRHR cells, fluo-8 calcium fluorescence, EC20 TRH enhancement. enhancement, % at 2 µM. 360,000 tested, 0.66% active. AID 493056; in the data active = enhancement above about 30%; also: 0% is about no effect
Target sequence (P34981 whole entry, looked up): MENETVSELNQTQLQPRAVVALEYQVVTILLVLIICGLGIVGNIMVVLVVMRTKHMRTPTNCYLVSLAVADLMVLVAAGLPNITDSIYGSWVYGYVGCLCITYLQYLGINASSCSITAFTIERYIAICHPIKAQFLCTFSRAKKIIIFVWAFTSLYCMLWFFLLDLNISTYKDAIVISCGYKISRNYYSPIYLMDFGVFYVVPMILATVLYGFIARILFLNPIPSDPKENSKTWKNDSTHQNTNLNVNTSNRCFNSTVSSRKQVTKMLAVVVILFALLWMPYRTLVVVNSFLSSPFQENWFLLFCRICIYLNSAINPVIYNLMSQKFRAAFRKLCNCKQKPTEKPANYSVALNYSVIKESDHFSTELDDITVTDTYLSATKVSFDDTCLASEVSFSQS
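TRHR-expressing cells loaded with fluo-8 calcium dye were read kinetically (ex 480/em 530) during compound addition, then stimulated with an EC20 of TRH (10 nM final). Enhancement of the Gq-mediated intracellular calcium response was scored.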
TRHR agonist: agonists of human TRH receptor. P34981. TRHR cells, calcium flux fluo-8, FDSS agonist mode. activation, % at 2 µM. 360,000 tested, 0.18% active; also: 0% is about no effect
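Steps: seed TRHR cells overnight; add fluo-8 no-wash Ca dye, RT 30 min–1.5 h; record 10 s baseline; pin-transfer compounds; monitor fluorescence 1 cycle/s for the agonist window. Calcium increases flag candidate agonists.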
D1 antagonist: human D1 dopamine receptor antagonism. 360,000 tested, 3.2% active. P21728. HEK293 TREx D1 cells, calcium flux, dopamine EC80; stronger effect = lower value. activity change, negative = inhibition, % at 10 µM; in the data active = activity change below about -30%; also: % is scaled to controls: 0 for no effect and ±100 for the full control effect
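Calcium flux readout: force-coupled, inducible Hek293 Trex D1 line, cells induced overnight at 30 C with tetracycline, dye-loaded 30–90 min at RT. Antagonism scored against EC80 dopamine challenge given 180 s after compound.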
D1 ag: activates the human D1 dopamine receptor | P21728 | AID 504660 | HEK293 T-REx D1 cells, calcium flux, agonist mode | activation, % at 2 µM | 360,000 tested, 1% active; also: 0% is about no effect
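Tetracycline-induced HEK293 TREx D1 cells, force-coupled to calcium signalling, were dye-loaded with a no-wash calcium kit. Compound was pin-added after a 10 s baseline. Fluorescence was read kinetically at 1 cycle/s for 180 s, with calcium rises flagged as agonism.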
D1 potentiator: human D1 dopamine receptor positive modulation. P21728. HEK293 TREx D1 cells, calcium flux, dopamine EC20 potentiation. 360,000 tested, 0.036% active. potentiation, % at 10 µM. AID 504651; in the data active = potentiation above about 30%; also: 0% is about no effect
Glioma ERSR ind: inducers of ER stress response in human glioma cells | U87-MG GRP78 promoter luciferase reporter, 16 h | Potency, µM, for inactives: top-dose activation, actives largely listed as activators | 420,000 tested, 0.02% active | AID 602332; active = well fitted activation curve with a large enough effect; also: potency is read from the fitted curve at half-maximal effect; series mostly up to about 76 µM; % of control where 0% means no effect; nearly all actives have a fitted effect of over 35% in size
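ERSR induction read as luciferase luminescence (Bright-Glo, 10 min at room temperature) in stably transfected human U87-MG glioma cells exposed to compounds for 16 h, using GRP78 as sensor.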
* marks the source's active call; other numbers are inactive results; · = no result shown; ! = not active in a repeat. Rule as the data show it, unless noted: active = activation above about 30%; inactive = the rest.

SMILES	TRHR PAM	TRHR agonist	D1 antagonist	D1 ag	D1 potentiator	Glioma ERSR ind
COC(=O)c1ccc(NC(=O)CC2C(=O)N(c3cccc(OC)c3)C(=O)N2C(C)C)cc1 (configuration not stated)	4	-1	-32*	-1	-3	-2%
C=CCn1c(SCc2ccccc2)nc(O)cc1=O	-5	1	2	10	0	-3%
O=C(Nc1ccccc1)N1CCCN(c2ccc(C(F)(F)F)cc2[N+](=O)[O-])CC1	-4	2	-8	11	-3	-1%
COCCCN(C(=S)Nc1cccc(Cl)c1)C(C)c1ccncc1 (configuration not stated)	37*	1	-16	0	7	2%
CC(=O)Nc1ccc(NC(=O)c2ccccc2Sc2ccc([N+](=O)[O-])cc2Cl)cc1	-3	3	10	17	-7	-5%
COc1cc2c(cc1OC)C(COc1ccc(C(C)C)cc1)NCC2 (configuration not stated)	11	3	-27	41*	-4	-8%
O=C(CSCc1ccccc1F)NCc1ccc(F)cc1	7	-1	-35*	2	0	7%
CC1Cc2nc(SCC(=O)NCC3CCCO3)n(-c3ccccc3)c(=O)c2S1 (configuration not stated)	·	·	·	·	·	-5%
Cc1ccc(NC(=O)C/C(N)=N/OC(=O)c2ccccc2)cc1	6	0	2	3	-5	0%
c1ccc(C2CNCCc3ccccc32)cc1 (configuration not stated)	-10	0	-42*	15	-19	-2%
Cc1ccc(S(=O)(=O)N2CCC(C(N)=O)CC2)cc1[N+](=O)[O-]	-3	0	-39*	-3	-1	0%
COc1ccc(C(=O)C2CCCN(C(=O)c3cccc(Cn4cccn4)c3)C2)cc1F (configuration not stated)	-7	-1	-7	11	-2	-5%
Cc1nn(-c2ccccn2)c2c1C(c1ccsc1)C1=C(CCCC1=O)N2 (configuration not stated)	1	-1	-86*	0	-4	-1%
Cc1onc(-c2c(F)cccc2Cl)c1C(=O)NCc1ccccn1	0	0	-39*	3	4	-1%
CCOC(=O)c1cc(C#N)c(NCc2ccccc2)nc1C	-5	0	-43*	5	-6	1%
c1ccc(-c2nnc(-c3ccccc3)nn2)cc1	2	0	2	2	1	4%
COc1ccc(-c2cc(=O)c3cc(OC)c(OC)cc3[nH]2)cc1	-1	0	-9	-3	-2	-3%
COc1ccccc1OCC(O)CN1CCN(C(=O)c2ccccc2)CC1 (configuration not stated)	-3	1	-36*	1	1	1%
Cc1nc2cccnc2n1C1CCN(S(=O)(=O)c2ccc(Cl)cc2)CC1	-3	2	9	16	4	-4%
CCCOc1ccc(F)cc1-c1cc(C(=O)NCc2cc(OC)cc(OC)c2)[nH]n1	·	·	·	·	·	-3%
CCOC(=O)N1CCN(c2nc(C(F)(F)F)nc3c(C)cc(C)cc23)CC1	-3	1	0	2	-6	-2%
CCCCC(=O)Nc1cccc(-c2csc(-c3ccccc3)n2)c1	-4	1	-4	4	2	8%
CCOc1ccc(CNC(=O)c2ccc(Sc3ccc(Cl)cc3)c(NC(C)=O)c2)cc1	23	0	20	-2	-2	-1%
CCOc1ccccc1NC(=O)c1sc2nc3c(cc2c1N)CN(Cc1ccccc1)CC3	5	8	16	55*	-4	-2%
COc1cc(S(=O)(=O)NCc2ccccc2)ccc1-n1cnnn1	8	1	1	5	·	-4%
SMILES	TRHR PAM	TRHR agonist	D1 antagonist	D1 ag	D1 potentiator	Glioma ERSR ind
O=c1[nH]c(=O)n(Cc2ccccc2)c2nc(-c3ccco3)cc(C(F)(F)F)c12	2	0	-19	1	-7	0%
CC(=O)NC12CC3CC(C1)CC(C(=O)Nc1c(C)n(C)n(-c4ccccc4)c1=O)(C3)C2	15	0	-41*	3	0	1%
Fc1ccc(C(NCCc2ccc(Cl)cc2)c2nnc(-c3ccccc3)o2)c(Cl)c1 (configuration not stated)	6	0	-16	64*	9	-3%
CCOC(=O)c1cc(-c2ccc(C)cc2)n(CCC(=O)NCCN(C)C)c1C	-4	-1	-8	63*	-7	-1%
O=C(COc1ccc2ccccc2c1Br)N1CCCCC1	4	0	-32*	2	-10	4%
Cc1cc(=O)oc2cc(NC(=O)C3COc4ccccc4O3)ccc12 (configuration not stated)	-1	-1	1	2	4	-1%
CCOC(=O)C1CCCN(C2=NC(=O)/C(=C/c3ccc(N(C)C)cc3)S2)C1 (configuration not stated)	11	21	3	60*	-7	-1%
O=c1cc(-c2ccc(O)cc2)oc2cc(O)ccc12	·	·	·	·	·	-2%
N#CC(C#N)=C(N)/C(C#N)=C/c1cc(O)c(O)c(O)c1	3	15	-20	30*	2	0%
CC(=O)Nc1c(C)nn(-c2ccccc2)c1N1CCC(C(=O)Nc2cc(F)ccc2F)CC1	-6	0	0	1	3	10%
CCN(CC)CCNC(=O)c1cc2cc3ccc(OC)cc3nc2o1	-8	0	-35*	1	9	11%
Cc1cc(OCC(=O)OCC(=O)c2ccc[nH]2)ccc1Cl	-7	0	-34*	10	-3	-1%
N#C/C(=C/c1ccncc1)c1nc2ccccc2c(=O)[nH]1	2	4	-12	4	0	-1%
Cc1cccc(C)c1NC(=O)C(NC=O)c1ccccc1Cl (configuration not stated)	1	0	-83*	1	2	-6%
COc1ccccc1Nc1c2c(nc3ccc(NC(=O)c4ccc(OC)c(OC)c4)cc13)CCCC2	4	0	-11	0	0	-6%
O=C(COC(=O)c1ccc(Br)o1)Nc1ccc(S(=O)(=O)N2CCCC2)cc1	0	-1	-1	0	0	0%
Cc1nc2c(c(C)nn2-c2ccccc2)c(C)c1CCC(=O)Nc1ccc(CN2CCCC2)cc1	1	1	-39*	22	-17	-6%
COc1ccc(-c2noc(N3CCC(C(=O)Nc4ccccc4Cl)CC3)n2)cc1	-2	0	-34*	3	-7	0%
CCC(C)[C@H](NC(=O)NCc1ccccn1)C(=O)OC (some centres not stated)	-4	0	2	3	-3	-3%
O=C(Nc1ccc(F)cc1)Nc1ccc2c(c1)CCC2	35*	1	-17	2	-7	16%
